Consider 67 compounds from PubChem BioAssay AID504607 (Sanford-Burnham Center for Chemical Genomics, 2011).

About 4,800 (77%) of roughly 6,200 compounds were called active.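 Rule for the calls: active = mean inhibition at 8 µM reaching about 37%, which flags the compound as non-specific (limit read from the data); inactive = the rest.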 So high a share suggests a set chosen from earlier hits. The list is a sample of the results.

The nature of this assay: full-length luciferase signal inhibition, confirmation, counter-screen for Mdm2/MdmX interaction inhibitor project, cell-based, single concentration, SaOS-2 (AID 504607).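 Note: p53-null SaOS-2 cells with luciferase driven by a doxycycline-inducible promoter; compound on cells about two nights before reading with doxycycline added after day one.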 As to conditions: SaOS-2 full-length luciferase counterscreen, luminescence; at 8 µM; active compounds read high. On the technique in general: Counterscreens check selectivity or assay interference.
Usually inhibition stands for the change of the read-out against control, counted positive when it falls. Consider `Cc1nc(N=C(N)N)nc2c(C)cccc12`, for which the inhibition is 63.3% (active).
Turning to `O=C(CCCCCn1c(=S)[nH]c2cc3c(cc2c1=O)OCO3)N1CCN(c2ccc(F)cc2)CC1`, the inhibition was 79.3% (active).
Under `COc1ccc(CN(C)C(=O)c2cc(-c3ccc(C)cc3C)nc3ccccc23)c(OC)c1OC` stands 62.1% (active).
`C[C@@H](NC(=O)OC(C)(C)C)c1nnc(S(=O)(=O)Cc2ccccc2)o1`: the inhibition is 24.9% (inactive).
The figure for `COc1ccc(OC)c(Nc2nc(-c3ccc(O)c(O)c3)cs2)c1` is 79.9% (active).
Regarding `CCCCCCCCCCOC(=O)Cn1c(COc2cccc(OC)c2)[n+](C)c2ccccc21`, the inhibition was 31.2% (inactive).
For the compound `Oc1ccc(/C=N/Nc2nc(-c3ccccc3F)nc3ccccc23)c(O)c1`, the inhibition is 31% (inactive).
Under `O=C(CC(O)(C(F)(F)F)C(F)(F)F)Nc1ccc(Cl)c(Cl)c1` stands 58.1% (active); under `O=C(CCl)Nc1cccc(CP(=O)(c2ccccc2)c2ccccc2)c1`, 27.6% (inactive).
For the compound `Cc1ccnc(NC(=O)C2CCN(S(=O)(=O)c3c(C)c(C)cc(C)c3C)CC2)c1`, the inhibition is 46% (active).
Under `O=C(Nc1ccc(Cl)cc1)Nc1nnc(/C=C/c2ccccc2)s1` stands 75.8% (active); under `COc1ccc(-c2nn(C)c(=O)c3ccccc23)cc1NC(=O)COc1ccccc1`, 53.5% (active); under `COc1cc(NC(=O)c2[nH]cnc2C(N)=O)cc(C(=O)Nc2cccc(C(F)(F)F)c2)c1`, 50% (active).
As to `Cc1ccsc1C(=O)OCC(=O)c1cc(C)n(CC2CCCO2)c1C` (configuration not stated), the inhibition is 28.9% (inactive).
The figure for `COc1ccc2[nH]c(=O)c(CN(Cc3cccnc3)S(=O)(=O)c3ccccc3F)cc2c1` is 56.2% (active).
As for `Oc1c(CN2CCCC2)cc(COCc2ccccc2)c2cccnc12`, the inhibition is 32.2% (inactive).
On to `C/C(=N\NC(=O)c1ccccc1F)c1ccccn1`, for which the inhibition was 52.1% (active).
The figure for `CC(Nc1nc(N2CCCC2)nc2ccccc12)c1ccccc1` (configuration not stated) is 88.5% (active); for `O=C(/C=C/c1ccc(Cl)c([N+](=O)[O-])c1)c1ccc(O)cc1` it is 59.3% (active).
The figure for `CCOC(=O)c1c(-c2ccc(C)cc2C)csc1NC(=O)CSc1nnnn1C` is 73.6% (active); for `CCCC(O)(CCC)C(=O)NN(C(=O)CCl)c1cccc(C)c1` it is 23.7% (inactive); for `C=C(C)C(=O)O[C@H]1C/C(C)=C\C(=O)/C=C(\C)[C@H](O)[C@@H]2OC(=O)C(=C)[C@@H]21` it is 51.4% (active).
As for `Cc1c(Cl)c([N+](=O)[O-])nn1Cc1ccc(C(=O)N/N=C\c2cc(Cl)ccc2O)o1`, the inhibition was 32.4% (inactive).
Under `COc1ccc(CNC(=O)C(c2ccc(O)cc2)N(Cc2ccco2)C(=O)c2snc(C(N)=O)c2N)cc1` (configuration not stated) stands 88.8% (active).
Under `Oc1ccccc1N1CCN(c2ncnc3sc(-c4ccccc4)cc23)CC1` stands 58.6% (active).
Under `CCNS(=O)(=O)c1ccc(NC(=O)Nc2cccc(C(F)(F)F)c2)cc1` stands 53.4% (active).
As to `Cc1[nH]c(=O)c(C(=O)/C=C/c2ccccc2)c2c1CCCC2`, the inhibition is 53.3% (active).
Under `CN(C)CCCn1c(=O)n(Cc2ccccc2)c(=O)c2c3c(sc21)CCCCC3` stands 70% (active); under `NC(N)=N/N=C/c1ccc(OCc2ccc(Cl)cc2Cl)cc1`, 50.2% (active).
Under `Oc1ccc(Br)cc1/C=N/Nc1ccccn1` stands 20% (inactive); under `Brc1ccc2ncnc(NCc3cccnc3)c2c1`, 26.8% (inactive); under `COc1cccc(-n2c(SCC(=O)NC3CCCCC3)nc3n[nH]c(C)c3c2=N)c1`, 66.3% (active).
Under `CC[C@]1(O)C[C@@H]2CN(CCc3c([nH]c4ccccc34)[C@@](C(=O)OC)(c3cc4c(cc3OC)N(C)[C@H]3[C@@](O)(C(=O)OC)[C@H](OC(C)=O)[C@]5(CC)C=CCN6CC[C@]43[C@@H]65)C2)C1` stands 94.7% (active); under `N#Cc1ccc(C(=O)Nc2nc(-c3cccs3)c(C(=O)C(F)(F)F)s2)cc1`, 54.4% (active); under `C=CCn1c(C)cc(C(=O)CN2C(=O)c3ccccc3C2=O)c1C`, 103% (active).
Consider `CCN(CC)S(=O)(=O)c1ccc(NC(=O)c2cccnc2Cl)c(NC(=O)c2cccnc2Cl)c1`, for which the inhibition is 43.5% (active).
Under `COc1ccc(NC(=O)/C(Cl)=C(/Cl)S(=O)Cc2ccc(C)cc2)cn1` (configuration not stated) stands 0.18% (inactive); under `CN(c1ccccc1)S(=O)(=O)c1cc(C(=O)N2CCN(c3ncccn3)CC2)ccc1Cl`, 83.9% (active).
Under `Cc1cccc(NC(=O)c2nc(S(=O)(=O)Cc3ccccc3)ncc2Cl)c1` stands 50.9% (active); under `Cc1cc(=O)oc2cc(OCC3CC(c4ccccc4Cl)=NO3)ccc12` (configuration not stated), 117% (active).
Under `O=C(/C=C/c1ccc(OCc2c(F)cccc2Cl)cc1)N1CCOCC1` stands 27.7% (inactive).
`CCOC(=O)c1c(NC(=O)c2ccc(S(=O)(=O)N(C)CC3CCCO3)cc2)sc2c1CC(C)(C)NC2(C)C` (configuration not stated): the inhibition is 62.7% (active).
The figure for `O=C(NCC#CCSc1nnc(-c2cccc3ccccc23)o1)c1cccs1` is 22.6% (inactive); for `c1ccc2c(c1)C(=NC1CCCCC1)NC2=NC1CCCCC1` it is 42.2% (active).
The figure for `O=[N+]([O-])c1ccc(Oc2ccc(F)cc2Br)c2ccncc12` is 16% (inactive); for `COc1ccc(Nc2ncnc3ccc(Br)cc23)c(OC)c1` it is 24.3% (inactive); for `COc1cc(OC)c2c(-c3cccc(-c4cccc(N)c4)c3)cc(=O)oc2c1` it is 50.1% (active).
The figure for `CCOc1ccccc1NC(=O)Cn1nnc(C(=O)NCc2cccs2)c1N` is 80.5% (active); for `Cc1cc(Nc2cc(N3CCN(C)CC3)nc(Sc3ccc(NC(=O)C4CC4)cc3)n2)n[nH]1` it is 41.6% (active); for `O=C(/C(=C/c1cccc(Cl)c1)c1nc2ccccc2[nH]1)c1ccccc1` it is 97.6% (active).
In the case of `O=C1NC(Nc2nc3ccccc3s2)(C(F)(F)F)C(=O)N1C1CCCCC1` (configuration not stated), the inhibition was 73.6% (active).
Consider `O=C1NC[C@@H](c2ccccc2)OC(=O)[C@H](Cc2ccc(F)cc2)CC/C=C/C[C@H]1CC(=O)N(CCO)Cc1ccccc1`, for which the inhibition is 79% (active).
Under `N=c1c2c(-c3ccccc3)c(-c3ccccc3)n(Cc3ccccc3)c2ncn1CCCO` stands 62% (active).
The figure for `CCOC(=O)/C=C/C(=O)OCC(=O)NC(c1ccccc1)c1ccccc1` is 56.8% (active); for `O=C(/C=C/c1ccc(Cl)c([N+](=O)[O-])c1)c1cccnc1` it is 67.5% (active).
On to `O=C(Nc1ccc2ccccc2c1)Nc1ccc2snnc2c1`, for which the inhibition was 44.4% (active).
Under `C[C@@H]1C[C@@H]2O[C@H]2/C=C\C=C\C(=O)Cc2c(Cl)c(O)cc(O)c2C(=O)O1` stands 33.8% (inactive); under `CC(Nc1nc(C(F)(F)F)nc2ccccc12)c1cccs1` (configuration not stated), 50.3% (active).
Consider `Cc1cccc2sc(N(CCCN(C)C)C(=O)CCS(=O)(=O)c3ccccc3)nc12`, for which the inhibition was 14.4% (inactive).
The figure for `COc1ccc(-c2cc(C(F)(F)F)nc(S(C)(=O)=O)n2)cc1OC` is 24.3% (inactive); for `CCCc1nc2c(c(=O)c3ccccc3n2C)c(=O)n1C1CCCCCC1` it is 63.9% (active).
Turning to `CCN(CC)c1ccc(/C=N/NC(=O)c2cnccn2)c(O)c1`, the inhibition is 37.9% (active).
The figure for `O=C(Nc1ccc2c(c1)OCCO2)C1CCCC1` is 88.1% (active); for `Cc1ccc(OCC(O)CN2CCN(CC(O)COc3ccc(C)cc3Cl)CC2)c(Cl)c1` (configuration not stated) it is 71.1% (active); for `O=C(Cn1nnc(-c2ccccc2)n1)N/N=C/c1ccc(-c2ccc(Cl)cc2)o1` it is 106% (active).
Under `NC(=O)c1sc2nc3c(c(-c4ccccc4)c2c1N)CCC3` stands 43.5% (active); under `C=CCSc1nsc(NC(=O)Nc2cccc(C(C)=O)c2)n1`, 21.9% (inactive).
